From PubChem BioAssay
PfHsp90 set2: growth inhibition of PfHsp90-expressing yeast, primary screen, antimalarial PfHsp90 inhibitor project, S. cerevisiae, BacTiter-Glo luminescence, single point, set 2. BacTiter-Glo ATP, 48 h; yeast lacking PDR1 and PDR3 efflux regulators. inhibition, % at 9.4 µM. actives 0.32% (n = 310,000). AID 504621, 2011;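 active = every replicate shows inhibition above about 80%, whatever the replicate mean, limit read from the data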;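 note: 0% = DMSO neutral controls and 100% = 20 µM radicicol positive controls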
tim10-1 inh: growth inhibitors of tim10-1 mutant yeast, primary screen, luminescence, uHTS. actives 2.2% (n = 330,000). inhibition, % at 20 µM. AID 463190, 2010. S. cerevisiae tim10-1 ts strain growth, BacTiter-Glo, 24 h;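 active = inhibition of at least 40%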;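 note: mutant grown at 25 °C; 0% = DMSO wells with yeast and 100% = wells holding no yeast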
SKKanGAS inh: S. pyogenes SKKanGAS growth inhibitors in kanamycin, primary screen, streptokinase expression inhibitor project, SKKanGAS strain, BacTiter-Glo luminescence. 6 h. inhibition, % at 7.5 µM. actives 1.3% (n = 300,000). AID 1662, 2009;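 active = mean replicate score, as percent of positive control median, at least 50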;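 note: strain carries kanamycin resistance gene driven by streptokinase promoter and grows in 40 µg/ml kanamycin; loss of luminescence reflects streptokinase promoter inhibition or plain growth inhibition; 0% = median of DMSO wells and 100% = positive control at its reference dose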
TIM10 inh: growth inhibitors of isogenic TIM10 control yeast, primary screen, counter-screen for tim10-1 yeast inhibitor project, luminescence, uHTS | actives 1.4% (n = 330,000) | inhibition, % at 10 µM | AID 463195, 2010 | S. cerevisiae TIM10 strain growth, BacTiter-Glo luminescence, 24 h;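 active = inhibition of 40% or more at the single tested concentration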;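 note: wild-type TIM10 isogenic control strain grown at permissive 25 °C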
tim23-1 inh: growth inhibitors of tim23-1 mutant yeast, primary screen, luminescence, uHTS; inhibition, % at 20 µM; AID 463212, 2010; S. cerevisiae tim23-1 growth, BacTiter-Glo luminescence, 24 h; actives 1.3% (n = 330,000);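 active = growth inhibition of the mutant yeast at or above 50%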;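 note: temperature-sensitive mutant grown at 25 °C; plate controls were DMSO-treated mutant yeast for no effect and medium wells lacking yeast for full effect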
EBI2 block: EBI2 receptor antagonists, beta-arrestin recruitment, primary screen, cell-based, luminescence, 7a,25-OHC stimulation, uHTS. G-protein coupled receptor 183 (Homo sapiens), P32249. 7a,25-OHC stimulated. inhibition, % at 5 µM. actives 0.81% (n = 360,000). AID 651636, 2012; in the data active = inhibition above about 38%;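 note: enzyme fragment complementation signal reports receptor beta-arrestin coupling in cells; 0% = agonist plus DMSO wells and 100% = wells without agonist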
Target sequence (P32249 whole entry, looked up, the tested form may be a part): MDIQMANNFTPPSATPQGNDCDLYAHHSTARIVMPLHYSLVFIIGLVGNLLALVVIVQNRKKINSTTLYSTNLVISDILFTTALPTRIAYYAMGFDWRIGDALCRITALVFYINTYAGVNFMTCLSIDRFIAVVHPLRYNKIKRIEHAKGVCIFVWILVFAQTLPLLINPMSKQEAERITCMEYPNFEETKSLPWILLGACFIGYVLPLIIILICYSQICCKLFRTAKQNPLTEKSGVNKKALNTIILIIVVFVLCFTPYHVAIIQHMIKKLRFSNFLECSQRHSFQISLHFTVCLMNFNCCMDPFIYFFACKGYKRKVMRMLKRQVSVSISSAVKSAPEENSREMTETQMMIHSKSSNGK
tim10 confirm: growth inhibitors of wild-type TIM10 yeast, confirmation, counter-screen for tim10-1 synthetic lethality project, single concentration, luminescence, S. cerevisiae; shares compounds with TIM10 inh; S. cerevisiae tim10 strain growth, BacTiter-Glo luminescence, 24 h; inhibition, % at 10 µM; actives 63% (n = 4,600);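 active = inhibition of yeast growth at or above a set limit in either of two replicates at 10 µM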;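 note: this counterscreen used the strain with wild-type TIM10; 0% = yeast with DMSO and 100% = medium wells lacking yeast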
Starred values were filed as active, the others as inactive; . = no result given. An excerpt weighted towards active compounds, which were near 4.7% of everything screened.

SMILES	PfHsp90 set2	tim10-1 inh	SKKanGAS inh	TIM10 inh	tim23-1 inh	EBI2 block	tim10 confirm
COc1ccc(N2CCN(C(=O)CSc3ncnc4scc(-c5ccc(C)cc5)c34)CC2)cc1	.	20.4	29.6	43.2*	23.1	19.8	9.6
COc1ccccc1P(=O)(c1ccccc1)c1ccc([N+](=O)[O-])cc1 (configuration not stated)	-16.2	1.8	2.0	12.1	3.3	3.8	.
CN(C)CCNc1ccc2ncn3c4ccc(O)cc4c(=O)c1c23	-0.5	.	.	.	.	-8.9	.
CCN(CC)S(=O)(=O)c1cc(NC(=O)CSc2nccn2C)ccc1C	29.6	21.9	-1.7	6.3	15.6	-4.2	.
N#Cc1cc(C#N)c(N2CCN(c3cccc(Cl)n3)CC2)nc1N	-5.2	11.5	6.6	41.0*	37.9	28.6	17.8
Fc1ccccc1/C=N/n1cc(-c2ccccc2)[nH]c1=S	-18.5	38.3	-14.9	45.5*	22.4	7.7	46.5*
CCOC(=O)[C@]12CCC=C1N(Cc1ccccc1)C(=O)[C@H](CC(=O)NCc1ccc(OC)c(OC)c1)C2	.	.	.	.	.	-8.8	.
O=C(O)c1ccc(N2CCCS2(=O)=O)cc1	21.6	6.4	-14.6	-12.0	10.3	-3.0	.
CCOC(=O)N/N=C(\C)c1ccc(OC(F)F)cc1OC(F)F	10.1	-5.1	2.3	-6.9	-0.4	5.0	.
CCNS(=O)(=O)c1ccc(NC(=O)c2ccc(Cn3cc([N+](=O)[O-])cn3)o2)cc1	3.9	-7.5	3.7	47.0*	8.7	-5.9	3.1
Cc1ccc(C(=O)Nc2ccccc2C(=O)N2CC3(C)CC2CC(C)(C)C3)cc1 (configuration not stated)	-92.1	32.8	-0.7	44.4*	30.9	0.9	23.9
Cc1c(-c2ccccc2)oc2c(C(=O)N3CCN(c4ccccc4F)CC3)cccc2c1=O	9.1	-9.6	-4.9	-1.5	21.4	18.6	.
OCCC1CN(Cc2cccc3c2OCO3)CCN1C1CCCC1 (configuration not stated)	-35.0	2.0	-7.2	-0.6	6.9	-6.5	.
Cc1ccc(C(=O)N2CC3(C(C)C)CN(C(=O)c4ccc(C)cc4)CC(C(C)C)(C2)C3=O)cc1	-8.7	38.5	2.9	44.4*	19.9	14.5	5.1
Clc1ccccc1-c1nnc2sc(-c3ccncc3)nn12	3.1	21.6	7.5	5.4	17.8	-3.8	.
CN(C)CCCN(C(=O)c1cc(-c2cccs2)nc2ccccc12)c1nc2ccc(F)cc2s1	.	32.5	10.7	49.4*	13.3	-3.1	31.7*
COc1cnc(-c2ccccn2)nc1Sc1c(Cl)cccc1Cl	.	34.5	-9.1	49.9*	18.6	10.6	37.8*
COc1cc(C(=O)Oc2cccc(C=O)c2)cc(OC)c1OC	-22.7	33.1	1.5	24.0	26.1	-5.5	.
COc1ccc(CC(=O)N/N=C/c2ccc(C)s2)cc1	18.4	-4.7	-5.2	-0.5	11.5	12.9	.
COc1cccc(C2NC(=O)c3ccccc3O2)c1OCc1ccccc1F (configuration not stated)	-80.7	27.3	17.3	42.8*	27.1	-2.2	26.8
O=C(Oc1c(CN2CCOCC2)cc(Cl)c2cccnc12)c1ccc(F)cc1	.	38.0	18.6	37.9	39.0	28.7	.
O=C(CC12CC3CC(CC(C3)C1)C2)N/N=C\c1ccc[nH]1	5.9	31.8	5.8	46.2*	36.1	1.0	34.4*
Cc1ccc(-n2c(C)cc(/C([O-])=C(/C(=S)Nc3ccc(F)c(Cl)c3)[n+]3ccccc3)c2C)cc1	.	10.3	22.5	41.1*	-15.4	5.0	-16.8
CCOCCCNC(=O)Cn1cnc2c(cnn2-c2ccc(OC)cc2)c1=O	21.5	-13.7	-4.7	49.9*	-3.2	4.0	-5.9
COC(=O)Cc1c(C)c2cc(Cl)c(OC(=O)c3ccco3)cc2oc1=O	-22.9	23.1	-0.9	54.3*	10.7	-5.0	40.5*
O=S(=O)(c1ccc(N2CCN(Cc3ccccc3)CC2)nc1)N1CCCC1	1.8	-2.2	.	-5.1	10.8	-0.6	.
CC1(C)Cc2c(C#N)c(N3CCN(C(=O)c4ccco4)CC3)nc(Cc3ccccc3)c2CO1	-7.2	27.7	32.8	42.3*	18.3	9.7	4.5
